This is a sample that favours compounds with a hit; in the whole collection about 3.3% have one here.
Arbovirus inh: arbovirus infection inhibition. arbovirus infection cell-based antiviral screen. inhibition, % at 10 µM. 200,000 compounds, 0.37% hits; in the data active = inhibition above about 30%
WT yeast gro inh: growth inhibition of WT yeast, mitochondrial fusion screen; mitochondrial fusion phenotypic screen, WT strain; inhibition, % at 10 µM; 190,000 compounds, 2.1% hits; AID 1362; in the data active = inhibition above about 58%; tested in S. cerevisiae
PERK inh: inhibitors of human PERK kinase; Q9NZJ5; CHO PERK-DD fusion, SEAP luminescence translation reporter; inhibition, % at 5.6 µM; 220,000 compounds, 0.17% hits;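 active = inhibition above the mean inhibition of all tested compounds plus 3 SD, set separately per screening campaign, cut at about 2.9% in these data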;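 also: PERK kinase domain activated by AP20187 dimerizer at 100 nM; 0% = DMSO with dimerizer and 100% = rapamycin at 8.4 µM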
Target sequence (Q9NZJ5 whole entry, looked up, the tested form may be a part): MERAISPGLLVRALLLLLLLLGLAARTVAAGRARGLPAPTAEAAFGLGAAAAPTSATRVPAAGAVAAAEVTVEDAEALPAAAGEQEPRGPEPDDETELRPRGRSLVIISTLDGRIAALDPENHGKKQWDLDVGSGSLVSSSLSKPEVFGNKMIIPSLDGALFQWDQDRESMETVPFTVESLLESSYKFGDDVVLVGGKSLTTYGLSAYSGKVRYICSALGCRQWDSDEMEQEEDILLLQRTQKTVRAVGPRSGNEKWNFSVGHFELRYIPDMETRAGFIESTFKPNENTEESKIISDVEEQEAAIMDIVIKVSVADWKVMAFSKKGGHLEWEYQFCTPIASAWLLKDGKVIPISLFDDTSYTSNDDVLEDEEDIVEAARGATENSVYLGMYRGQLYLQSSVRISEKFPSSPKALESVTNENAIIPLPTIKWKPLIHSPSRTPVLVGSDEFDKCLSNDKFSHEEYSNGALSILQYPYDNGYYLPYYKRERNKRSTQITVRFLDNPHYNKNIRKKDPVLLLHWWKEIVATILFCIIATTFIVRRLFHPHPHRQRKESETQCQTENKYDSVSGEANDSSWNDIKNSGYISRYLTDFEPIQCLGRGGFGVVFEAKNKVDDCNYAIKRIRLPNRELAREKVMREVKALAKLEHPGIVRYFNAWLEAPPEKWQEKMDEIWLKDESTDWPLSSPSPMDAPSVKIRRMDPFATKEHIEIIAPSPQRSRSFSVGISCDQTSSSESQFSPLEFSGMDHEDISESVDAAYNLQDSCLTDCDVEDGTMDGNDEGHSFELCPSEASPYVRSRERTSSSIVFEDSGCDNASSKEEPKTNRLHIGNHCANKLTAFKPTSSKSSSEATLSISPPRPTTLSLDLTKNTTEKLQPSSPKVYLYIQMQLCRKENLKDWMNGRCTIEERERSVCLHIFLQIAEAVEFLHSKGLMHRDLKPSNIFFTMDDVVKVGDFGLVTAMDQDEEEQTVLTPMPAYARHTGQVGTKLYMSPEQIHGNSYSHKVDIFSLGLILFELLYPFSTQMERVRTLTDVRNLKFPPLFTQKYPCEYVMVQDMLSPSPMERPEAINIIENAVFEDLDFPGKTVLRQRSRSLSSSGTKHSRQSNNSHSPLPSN
ROMK primary: modulators of human ROMK potassium channel. P48048. Tet-inducible ROMK, thallium flux fluorescence; actives lie on both sides. B-score at 10 µM. 130,000 compounds, 2% hits. AID 1918;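 active = signal ratio slope over the read window, or its plate-corrected B-score, at least 3 SD from the plate mean, either direction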;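 also: B-score of the F/F0 ratio slope over 7 to 12 s after thallium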
ROMK hit retest: retested hit modulating human ROMK potassium channel. shares compounds with ROMK primary. AID 1917. ROMK thallium flux, fluorescence ratio; hits give low values. normalized thallium flux (F/F0 slope) at 10 µM. 3,000 compounds, 54% hits;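 active = Flux at 10 µM at least 3 SD below or above vehicle control mean in one or both replicates; inconclusive = no clear call, values can overlap the other calls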
An asterisk follows results filed as active; ? = inconclusive; . = no result given.

SMILES	Arbovirus inh	WT yeast gro inh	PERK inh	ROMK primary	ROMK hit retest
Nc1nc(-c2ccco2)nn1C(=O)c1ccc([N+](=O)[O-])cc1	10.8	-13.6	1.9	-0.475	.
Cc1cc(/C=N/NC(=O)C(O)(c2ccccc2)c2ccccc2)c(C)n1-c1ccccc1	-14.9	2.9	0.1	2.74*	0.097*
COc1cc(CNCCNC(=O)c2nonc2N)ccc1OCc1ccc(Cl)cc1	-36.0	9.2	-0.5	-3.07*	0.0525*
CC(C)(C)OC(=O)N1CCC(c2cc(=O)n3[nH]cc(C(=O)Nc4ccc(F)c(Cl)c4)c3n2)CC1	.	.	0.8	0.442	.
CCN(CC)S(=O)(=O)c1ccc(C)c(NC(=O)Cn2cnc3cc([N+](=O)[O-])ccc3c2=O)c1	-8.6	-1.4	0.4	2.91*	?
CCCCN(CCCC)S(=O)(=O)c1c(C)[nH]c(=O)[nH]c1=O	17.5	-42.6	0.0	-0.737	.
CCC(C)(C)n1nnnc1C(C(C)C)N(CCN1CCOCC1)Cc1cc2cccc(C)c2[nH]c1=O (stereo not drawn)	5.2	13.5	-0.8	-2.9*	0.055*
COC(=O)N/N=C/c1cc(C)n(-c2ccc(Br)cc2)c1C	.	.	-0.1	.	0.0879
CCOC(=O)c1ccccc1NC(=S)N1CCC(C)CC1	-0.9	6.6	-0.7	0.173	.
Clc1ccc2c(N/N=C/c3ccccc3Br)ccnc2c1	0.6	94.9	0.0	0.894	.
N#C/C(=C\c1ccccc1)C(=O)Nc1cc(S(=O)(=O)N2CCOCC2)ccc1N1CCCC1	1.5	-2.9	0.6	.	0.0563*
CCOC(=O)Nc1nc(-c2ccccc2)c(C(=O)c2ccccc2)s1	-2.8	19.1	-1.7	3.58*	0.0825
COC(=O)Cc1c(C)[nH]n(-c2cc(Cl)cc(Cl)c2)c1=O	-2.2	-19.1	0.6	0.197	.
CN(C)S(=O)(=O)c1cccc(NC(=O)COC(=O)CCc2nc3ccccc3s2)c1	3.5	-9.4	-0.4	0.62	.
COc1ccc2cc(C(=O)N/N=C/c3sc4ccccc4c3O)ccc2c1	-27.9	1.0	0.9	-2.81*	0.0484*
CN(C)CCNc1oc(COc2ccc(Cl)cc2)nc1C#N	4.0	13.6	0.8	.	.
CCc1ccccc1N1CC23C=CC(O2)C(C(=O)OC)C3C1=O (stereo not drawn)	3.0	17.2	0.9	.	.
COc1ccc(CNC(=O)N2CCN(c3ccc(F)cc3)CC2)cc1Cl	-0.1	-3.1	-0.1	-3.01*	0.0746
CCOC(=O)C(C)Sc1nnc(Cn2c(=O)sc3ccccc32)n1-c1ccccc1 (stereo not drawn)	16.3	0.9	0.0	.	?
Cc1sc(NC(=O)CCCC(=O)O)c(C#N)c1C	-0.5	-7.3	0.6	.	0.0771
CCNC(=S)N/N=C/c1cc(C)n(-c2ccc(Cl)cc2)c1C	0.9	73.4*	-0.7	3.01*	0.0844
O=C(NNC(=O)c1cc2cc3ccccc3nc2s1)c1cccc(C(F)(F)F)c1	-15.2	0.4	0.9	.	.
Cc1cccc(-c2cc(C(=O)N3CCCc4ccccc43)c3ccccc3n2)c1	-8.7	39.3	-0.2	-0.239	.
COc1ccc(-c2nc(-c3ccc(NC(=O)c4ccncc4)cc3)no2)cc1OC	-8.0	4.9	-1.1	.	0.0786
CCOC(=O)c1[nH]c2ccc(OC)cc2c1NC(=O)OC	-2.7	13.6	0.1	.	?
SMILES	Arbovirus inh	WT yeast gro inh	PERK inh	ROMK primary	ROMK hit retest
CN1C(=S)N(c2cccnc2)C(=O)/C1=C\c1ccc(N(C)C)cc1	-5.0	35.7	0.4	-5.55*	0.0415*
CN(C)S(=O)(=O)Oc1cccc(C(=O)Nc2ccc(Cl)cc2)c1	2.1	3.2	-0.7	.	0.0736
CC(=O)n1cc(N(C(=O)CCl)c2ccccc2)c2ccccc21	.	.	-0.1	-2.84*	?
COc1ccc(NC(=O)c2ccccc2NS(C)(=O)=O)cc1OC	9.0	4.4	1.7	-0.135	.
CCN(CC)CCCN(C(=O)c1ccco1)c1nc(-c2ccc(C)cc2)cs1	-35.3	10.6	-0.2	-3.48*	0.0567*
O=C(C(Cc1ccccc1)n1cccc1)N1CCN(c2ncccn2)CC1 (stereo not drawn)	-3.3	-3.3	-0.2	.	.
Cc1ccc2c(c1)c1c3n2CCCNC3CCC1 (stereo not drawn)	-45.8	-4.8	0.7	-2.09*	0.0604*
Nc1nonc1C(=O)NCCNCc1cc(Br)ccc1OCc1ccccc1F	-2.0	23.3	-0.9	-4.15*	0.0489*
O=C(c1cccc2ccccc12)N1CCN(CC2CC=CCC2)CC1 (stereo not drawn)	-3.9	7.6	-0.6	-2.64*	0.0586*
Cc1ccc(C2C(C(=O)c3cccs3)=C(O)C(=O)N2c2nnc(C)s2)cc1 (stereo not drawn)	1.8	-2.5	-0.1	-2.31	0.0518*
O=C(O)CC1NC(=S)N(c2ccccc2)C1=O (stereo not drawn)	-2.7	8.7	1.4	.	.
O=P(OC1CCCCC1)(OC1CCCCC1)C(Nc1ccccc1)c1cccnc1 (stereo not drawn)	.	.	-0.6	.	?
O=C(CCC(=O)Nc1ccccc1)NNS(=O)(=O)c1ccccc1[N+](=O)[O-]	5.6	-2.9	0.3	0.444*	0.0869
CN(CC(O)Cn1c2ccccc2c2ccccc21)S(C)(=O)=O (stereo not drawn)	2.0	-11.3	-1.1	-0.14	.
CC(C)(C)n1nc2c(c1NC(=O)COc1ccc3ccccc3c1)CS(=O)(=O)C2	3.3	.	-0.9	0.748	.
CCn1c(=N)n(CC(O)c2ccco2)c2ccccc21 (stereo not drawn)	5.4	8.5	0.7	.	.
Cc1nnc(Sc2nc3c(c(=O)[nH]c(=O)n3C)n2CCCc2ccccc2)s1	12.6	3.7	1.0	.	.
Cc1ccc(N2CS(=O)(=O)/C(=C/N(C)C)C2=O)cc1	-1.4	10.3	-0.7	.	0.0818
CCOC(=O)C(C)Sc1nc(-c2ccco2)cc(C(F)(F)F)c1C#N (stereo not drawn)	-0.2	36.5	0.9	.	.
COc1cc(NCCCCCCCN)c2ncccc2c1	-34.6	31.1	0.0	-5.06*	0.0621*
CCC(CC)C(=O)Nc1c2cnn(-c3ccccc3)c2nc(=O)n1-c1ccccc1	12.0	-0.5	1.9	-4.97*	0.0515*
O=C(Nc1ccc(O)cc1)C1CC=CCC1 (stereo not drawn)	-25.1	.	1.0	.	0.0733
CC(NC(=O)CSc1nnc(-c2cccc(S(=O)(=O)N3CCCCC3)c2)o1)C12CC3CC(CC(C3)C1)C2 (stereo not drawn)	-12.3	8.8	-1.0	-3.82*	0.0661*
Cc1cccc(OCCSCc2nc3ccccc3[nH]2)c1	9.2	-2.2	-0.3	-1.27	.
C#CCNC(=O)C1=C[C@H](c2csc3ccccc23)C[C@H](OCCCCO)O1	1.0	-2.8	1.0	.	.
SMILES	Arbovirus inh	WT yeast gro inh	PERK inh	ROMK primary	ROMK hit retest
CCN(CC)S(=O)(=O)c1cccc(C(=O)OCC(=O)c2ccc3c(c2)OCCO3)c1	9.3	-23.0	0.6	0.118	.
COc1cccc(C2NC(=O)NC(C)=C2C(=O)Nc2cccc(C)c2C)c1 (stereo not drawn)	2.8	8.1	-0.6	-0.146	.
CCN1CCN(C(=O)c2sc3ncnc(N4CCc5ccccc5C4)c3c2C)CC1	14.0	2.8	-0.7	-1.57	.
Clc1ccc(Cc2nn3c(Cn4nnc5ccccc54)nnc3s2)cc1	4.1	51.9	-0.6	.	.
O=C(CCC1CCCN(C(=O)C2=CCCCC2)C1)N1CCN(c2ccccn2)CC1 (stereo not drawn)	0.1	-1.3	0.2	-0.132	.
CSc1ccc(CN(C)CC(=O)Nc2cccc(Br)c2)cc1	14.8	48.5	1.1	.	.
COc1cccc(/C=c2\sc3nc(-c4cccs4)nn3c2=O)c1OC	14.2	.	0.7	.	0.082

Screening results: PubChem BioAssay, several laboratories
